Source: PubChem
Sfp inh: inhibitors of Bacillus subtilis Sfp phosphopantetheinyl transferase; Potency, µM, inactives show largest response in the series, negative = inhibition, most hits filed as inhibitors; Biochemical Sfp PPTase activity, qHTS; actives 3.5% (n = 310,000); AID 1490;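 further: the enzyme is Sfp with the accession as filed and its product quenches rhodamine fluorescence; 0% = enzyme reaction without inhibitor and -100% = no enzyme wells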
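With Hepes-Na pH 7.6 buffer containing 10 mM MgCl2, Sfp (15 nM) modified BHQ-2-YbbR (12.5 uM) using rhodamine-CoA (5 uM). Two reads 30 minutes apart at 525/598 nm yielded each well's rate.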
BAZ2B block: inhibitors of human BAZ2B bromodomain; actives 4.4% (n = 360,000); AlphaScreen BAZ2B-H3K14Ac peptide displacement; Potency, µM (titrated, usually from 114 µM), for inactives: at the highest dose activity change, negative = inhibition, actives largely listed as inhibitors; AID 504333; Q9UIF8; further: on the % scale 0 is the no-effect control and ±100 the full control effect; nearly all actives have a fitted effect of over 60% in size
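AlphaScreen luminescence quantifies BAZ2B engagement of H3K14Ac peptide; the protein and biotinylated peptide are both at 50 nM final, buffer PBS pH 7.4 with 0.01% Tween-20, all steps at room temperature.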
G9a block: G9a (human) methyltransferase inhibition. Q96KQ7. G9a H3K9 monomethylation, AlphaScreen, 2 h. Potency, µM (titrated, usually from 102 µM), for inactives: top-dose activity, negative = inhibition, actives largely listed as inhibitors. actives 8.8% (n = 350,000); further: on the % scale 0 is the no-effect control and ±100 the full control effect; nearly all actives have a fitted effect of over 75% in size
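Chemiluminescent proximity detection of H3K9 monomethylation, read after 10 min bead incubation in the dark. Reaction: 20 nM G9a, 500 nM biotin-H3K9 peptide, 20 uM SAM cofactor, 2 h, room temperature, following 15 min enzyme-compound preincubation.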
JMJD2A Tudor inh: blocks the human JMJD2A Tudor domain; O75164; actives 4.4% (n = 390,000); AID 504339; AlphaScreen JMJD2A-Tudor / H3K4me3 peptide binding; Potency, µM (titrated, usually from 114 µM), without a hit: at the top dose activity change, negative = inhibition, hits mostly inhibitors; further: on the % scale 0 is the no-effect control and ±100 the full control effect; nearly all actives have a fitted effect of over 50% in size
HP1b binding inh: blocks HP1-beta chromodomain binding to methylated histone tails. AlphaScreen HP1-beta / biotin-H3K9me3 peptide binding. Potency, µM (titrated, usually from 114 µM), without a hit: top-dose activity change, negative = inhibition, actives largely listed as inhibitors. actives 0.56% (n = 390,000); further: nearly all actives have a fitted effect of over 70% in size
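Compound inhibition of the preformed complex between 50 nM HP1-beta and 50 nM biotinylated H3K9me3 peptide was read by AlphaScreen. Buffer was PBS pH 7.4 with 0.01% Tween-20. Incubations ran 30 min at room temperature, with 10 ug/mL donor/acceptor beads.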
Starred values were filed as active, the others as inactive; ? = inconclusive; · = no result shown; [ ] = dose if it differs, or a comment. Hits are enriched below; roughly 12% of the tested compounds scored in any of these assays. The call rests on the fitted dose curve; in most records, active means well fitted curve in the direction sought with a large enough effect; inconclusive means small, poorly fitted or top-dose-only effect, or another doubt; inactive means no such curve, though single readings can be large; an effect the other way counts as inactive or inconclusive. Potency means the concentration at half of the fitted maximal effect.

SMILES | Sfp inh | BAZ2B block | G9a block | JMJD2A Tudor inh | HP1b binding inh
O=C(CCN1CCN(C(c2ccccc2)c2ccccc2)CC1)N/N=C/c1ccc(O)cc1 | 6% | ? | -24% | ? | -20%
CC(C)(C)NC(=O)Cn1c(SCC(N)=O)nc2ccccc21 | 5% | 8% | -7%[0.0925 µM] | 20µM* | -9%
COc1ccccc1C(=O)CSc1n[nH]c(N)n1 | 89µM* | -6% | ? | -27% | 43%
Cc1ccc(NC(=O)CCC(=O)c2ccc(Cl)s2)nc1 | · | 56µM* | 23%[12.7 µM] | -30% | 17%
CCC(CO)Oc1cc(NCc2ccncc2)c2ncn(C(C)C)c2c1 (stereo unspecified) | · | · | · | -36% | 52%
Cc1ccc(NC2=Nc3ccccc3CS2)cc1 | -15% | 0% | 10µM* | ? | 13%
Nc1ccc(C(=O)C(=O)c2ccc(N)cc2)cc1 | 6% | -4% | 2% | -4% | 17%
CN(C(=O)c1ccc(-c2nn(C)c(=O)c3ccccc23)cc1)C1CCCCC1 | 6% | -28% | 3% | -13% | 24%
O=C1NN(c2ccc(F)cc2)C(=O)/C1=C\C=C\c1ccco1 | -8% | -39% | ? | ? | -35%
CCN(Cc1cc(=O)n2ccsc2n1)Cc1nc2cc(OC)c(OC)cc2c(=O)[nH]1 | ? | 3% | 13µM* | -7%[11.4 µM] | 11%
COc1ccc(NS(=O)(=O)c2ccc3c(c2)N(C(C)=O)CCO3)cc1 | 7% | -24% | 19% | 6% | 44%
Cc1ccc(C(=O)NNC(=O)c2ccc(C)cc2)cc1 | 13% | · | 8% | -15% | 14%
COc1ccc(NC(=O)c2cc(-c3ccco3)nc3ccccc23)cc1S(=O)(=O)N1CCOCC1 | 5µM* | 45µM* | · | ? | ?
COC(=O)[C@@]1(C)C[C@@H]1[C@@H](NC(=O)[C@@]1(C)C[C@@H]1[C@@H](NC(=O)[C@@]1(C)C[C@@H]1[C@@H](NC(=O)[C@@]1(C)C[C@@H]1[C@@H](NC(=O)OCc1ccccc1)c1ccccc1)c1ccccc1)c1ccccc1)c1ccccc1 | 39% | · | · | · | ·
CCOc1ccc(CCNS(=O)(=O)c2c(C)nc3sc(C)cn3c2=O)cc1OCC | · | -14% | -8%[59 µM] | -3% | 61%
O=C1/C(=C/C=C/c2ccco2)SC(=S)N1c1ccc(O)cc1 | 20µM* | 32µM* | 13µM* | -31%[11.4 µM] | 28µM*
CN1C2CCC1/C(=C\c1ccc(F)cc1)C(=O)/C2=C/c1ccc(F)cc1 | 7% | -34% | -3% | -31% | 2%
OC(COC1CCCCC1)CN1CCCCC1 (stereo unspecified) | -11% | 56µM* | 7.9µM* | 79µM* | -20%
COc1cccc(-c2cc3c(-n4cccc4)ncnc3o2)c1 | 22µM* | -7% | 14%[59 µM] | 8% | 54%
CSc1oc(-c2ccco2)nc1S(=O)(=O)c1ccc(Br)cc1 | -2% | -32% | 40µM* | -33% | 28%
COCCn1c(=O)c(-c2ccc(F)cc2)nc2cnc(Oc3cccc(Cl)c3)nc21 | -5% | · | 0%[12.7 µM] | · | ·
Cc1ccc(-c2nnc(SCC(=O)N3CCCC3)o2)cc1C | -7% | -1% | 50µM* | ? | 33%
CCCc1cc(=O)oc2cc(C)cc(OCC(=O)NCCCN3CCCC3=O)c12 | 8% | -18% | 7% | -12% | 38%
CC(OC(=O)C1=COCCO1)C(=O)Nc1ccc(Cl)cn1 (stereo unspecified) | · | 8% | -17% | 3% | 23%
CC(=O)c1ccc(S(=O)(=O)N2CCn3cccc3C2c2ccccc2F)cc1 (stereo unspecified) | · | ? | ? | -32% | -3%
SMILES | Sfp inh | BAZ2B block | G9a block | JMJD2A Tudor inh | HP1b binding inh
COc1cc(/C=C\C(=O)O)cc(S(=O)(=O)N2CCCCCC2)c1OC | 10% | -7% | · | -21% | 28%
COc1cc(NC(=S)NCCc2ccc(S(N)(=O)=O)cc2)c(OC)cc1Cl | 16µM* | ? | ? | -11% | 14%
O=C(c1ccncc1)N1CCC[C@@]2(CCN(Cc3ccncc3)C2)C1 | 13% | · | 5%[12.7 µM] | · | ·
O=C(Nc1nc(-c2ccccn2)cs1)c1cc(Cl)ccc1[N+](=O)[O-] | 45µM* | 14µM* | 5.6µM* | 56µM* | ?
Cc1cc(/C=C\c2nc(O)c([N+](=O)[O-])c(=O)[nH]2)c(C)n1-c1ccccc1 | -4% | 45µM* | 50µM* | 56µM* | ?
O=C(CSc1ccc(-c2ccco2)nn1)NCc1ccc(F)cc1 | ? | 1% | 45µM* | -9% | 13%
COc1ccc2cc1Oc1ccc(cc1)C[C@H]1c3c(cc(OC)c4c3Oc3c(ccc5c3[C@H](C2)N(C)CC5)O4)CCN1C | · | · | · | 20µM* | ?
CC(=O)C1=NN(c2ccccc2)C(c2cccs2)N1c1ccc(N(C)C)cc1 (stereo unspecified) | 9% | 45µM* | 28µM* | 14µM* | ?
C/C(=N\OCc1nc2ccccc2c(=O)n1/N=C/c1cc([N+](=O)[O-])ccc1O)c1ccccc1 | 2% | -38% | 40µM* | -29% | -5%
Cc1ccc(-c2nc3ccccc3c(=O)n2-c2c(C)n(C)n(-c3ccccc3)c2=O)cc1 | -3% | 4% | · | -7% | 12%
CCCCCc1cc(=O)[nH]c(=S)[nH]1 | -5% | -14% | ? | 8% | 51%
CCCCCCSc1nnc(-c2cnn(-c3ccccc3)c2-n2cccc2)n1C | -13% | -29% | 40µM* | -17% | 9%
Cc1ccccc1CNC(=O)C(=O)Nc1nccs1 | -3% | · | 13µM* | 0% | 27%
O=C(CCl)N1CCN(S(=O)(=O)c2ccc3ccccc3c2)CC1 | 14% | -18% | -17% | -27% | 41%
NS(=O)(=O)c1ccc(NC(=S)NCCc2ccccc2)cc1 | 7.9µM* | -25% | 11µM* | -27% | -25%
COc1cccc(N2CCN(C3C(=O)c4ccccc4N3C(C)=O)CC2)c1 (stereo unspecified) | · | -37% | -6%[59 µM] | -19% | 21%
O=Cc1ccc(-c2ccc(F)cc2)o1 | 9% | -12% | 8% | -3% | 33%
NS(=O)(=O)c1ccc(CCNCC(=O)NC2CC2)cc1 | -1% | ? | 50µM* | 4.5µM* | ?
Cc1ccc(C)c2[nH]c(=O)c(C(c3nnnn3CCc3ccccc3)N3CCOCC3)cc12 (stereo unspecified) | 7% | 15% | -13%[59 µM] | -7% | 21%
Cn1nc(-c2cccnc2)nc2c(=O)n(C)c(=O)nc1-2 | · | · | · | -1%[57.1 µM] | 15%[57 µM]
CCCCN1CCCc2cc(CN(CCCN3CCOCC3)C(=O)Nc3ccc(CC)cc3)ccc21 | · | ? | 8.9µM* | 7.9µM* | -13%
Cc1cc2c(s1)c1cnn(CC(=O)N3CCOCC3)c(=O)c1n2C | · | · | · | -10%[57.1 µM] | 18%[57 µM]
CCN=C1SC(CC(=O)Nc2ccc3c(c2)OCO3)C(=O)N1CC (stereo unspecified) | -10% | -9% | · | -10% | 15%[57 µM]
Cc1cccc(N2CCN(S(=O)(=O)c3ccc4c(c3)CCN4C(=O)CCC(=O)O)CC2C)c1 (stereo unspecified) | -2% | ? | ? | 56µM* | ?
CN(C)/C=C/C(=O)/C=C/c1cn(-c2ncc(C(F)(F)F)cc2Cl)c2ccccc12 | -3% | -11% | 10µM* | -26% | -6%
